# Measurements as given in the supplement of paper PMC8728848.
# The entries come from a sample that favours the strongest signals as a whole.
# Experiments:
# Assay in all cases: glycan array binding signal (z-score within array); higher = stronger binding
# [1] = tested on: GlcNAc(b1-3)Gal(b1-4)GlcNAc(b1-2)[GlcNAc(b1-3)Gal(b1-4)GlcNAc(b1-6)]Man(a1-6)[GlcNAc(b1-3)Gal(b1-4)GlcNAc(b1-2)Man(a1-3)]Man(b1-4)GlcNAc(b1-4)GlcNAc; conditions: glycan notation: IUPAC condensed, linker removed
# How it was run: (§1)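 The binding signal is a Z-score computed within each array. Data were drawn from 3228 arrays in the Consortium for Functional Glycomics database, restricted to those with a known protein sequence. Scores were averaged over arrays of the same protein sequence at different concentrations or buffers, and over linkers, and negative values can be taken as non-binding.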
# [2] = tested on: GlcNAc(a1-6)Gal(b1-4)GlcNAc; conditions: glycan notation: IUPAC condensed, linker removed; mutation: D138V, E140I
# How it was run: as §1
# [3] = tested on: GlcNAc(b1-2)Man(a1-3)[GlcNAc(b1-2)Man(a1-6)]Man(b1-4)GlcNAc(b1-4)GlcNAc; conditions: glycan notation: IUPAC condensed, linker removed
# How it was run: as §1
# [4] = tested on: GlcNAc(b1-2)Man(a1-3)[GlcNAc(b1-4)][GlcNAc(b1-2)Man(a1-6)]Man(b1-4)GlcNAc(b1-4)GlcNAc; conditions: glycan notation: IUPAC condensed, linker removed
# How it was run: as §1
# [5] = tested on: GlcNAc(b1-2)Man(a1-3)[GlcNAc(b1-4)][GlcNAc(b1-2)Man(a1-6)]Man(b1-4)GlcNAc(b1-4)[Fuc(a1-6)]GlcNAc; conditions: glycan notation: IUPAC condensed, linker removed
# How it was run: as §1
# [6] = tested on: GlcNAc(b1-2)[GlcNAc(b1-4)]Man(a1-3)[GlcNAc(b1-4)][GlcNAc(b1-2)Man(a1-6)]Man(b1-4)GlcNAc(b1-4)GlcNAc; conditions: glycan notation: IUPAC condensed, linker removed; mutation: R125K
# How it was run: as §1
# [7] = tested on: GlcNAc(b1-2)[GlcNAc(b1-6)]Man(a1-6)[GlcNAc(b1-2)Man(a1-3)][GlcNAc(b1-4)]Man(b1-4)GlcNAc(b1-4)GlcNAc; conditions: glycan notation: IUPAC condensed, linker removed
# How it was run: as §1
# [8] = tested on: GlcNAc(b1-2)[GlcNAc(b1-6)]Man(a1-6)[GlcNAc(b1-4)][GlcNAc(b1-2)Man(a1-3)]Man(b1-4)GlcNAc(b1-4)GlcNAc; conditions: glycan notation: IUPAC condensed, linker removed; mutation: R125K
# How it was run: as §1
# [9] = tested on: GlcNAc(b1-2)Gal(b1-3)GalNAc; conditions: glycan notation: IUPAC condensed, linker removed
# How it was run: as §1
# [10] = tested on: GlcNAc(b1-2)Man(a1-3)[GlcNAc(b1-2)Man(a1-6)]Man(b1-4)GlcNAc(b1-4)[Fuc(a1-6)]GlcNAc; conditions: glycan notation: IUPAC condensed, linker removed
# How it was run: as §1
# CHT (Homo sapiens), sequence (chain, as listed by the source): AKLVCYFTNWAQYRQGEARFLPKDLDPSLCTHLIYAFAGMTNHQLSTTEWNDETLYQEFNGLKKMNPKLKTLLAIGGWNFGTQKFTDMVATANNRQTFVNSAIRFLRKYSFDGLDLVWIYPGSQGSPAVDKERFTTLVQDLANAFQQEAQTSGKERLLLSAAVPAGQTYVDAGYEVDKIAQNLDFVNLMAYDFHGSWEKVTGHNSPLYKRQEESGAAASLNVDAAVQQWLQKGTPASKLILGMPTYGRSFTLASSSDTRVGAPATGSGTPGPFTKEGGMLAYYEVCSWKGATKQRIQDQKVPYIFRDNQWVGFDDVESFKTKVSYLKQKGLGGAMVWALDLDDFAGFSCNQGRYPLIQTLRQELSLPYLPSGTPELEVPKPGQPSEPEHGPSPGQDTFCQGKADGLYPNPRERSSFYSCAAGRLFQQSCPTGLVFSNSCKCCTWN
# Neurocan (Homo sapiens), O14594, sequence (O14594 other isoform, or with tags, fused parts or gaps): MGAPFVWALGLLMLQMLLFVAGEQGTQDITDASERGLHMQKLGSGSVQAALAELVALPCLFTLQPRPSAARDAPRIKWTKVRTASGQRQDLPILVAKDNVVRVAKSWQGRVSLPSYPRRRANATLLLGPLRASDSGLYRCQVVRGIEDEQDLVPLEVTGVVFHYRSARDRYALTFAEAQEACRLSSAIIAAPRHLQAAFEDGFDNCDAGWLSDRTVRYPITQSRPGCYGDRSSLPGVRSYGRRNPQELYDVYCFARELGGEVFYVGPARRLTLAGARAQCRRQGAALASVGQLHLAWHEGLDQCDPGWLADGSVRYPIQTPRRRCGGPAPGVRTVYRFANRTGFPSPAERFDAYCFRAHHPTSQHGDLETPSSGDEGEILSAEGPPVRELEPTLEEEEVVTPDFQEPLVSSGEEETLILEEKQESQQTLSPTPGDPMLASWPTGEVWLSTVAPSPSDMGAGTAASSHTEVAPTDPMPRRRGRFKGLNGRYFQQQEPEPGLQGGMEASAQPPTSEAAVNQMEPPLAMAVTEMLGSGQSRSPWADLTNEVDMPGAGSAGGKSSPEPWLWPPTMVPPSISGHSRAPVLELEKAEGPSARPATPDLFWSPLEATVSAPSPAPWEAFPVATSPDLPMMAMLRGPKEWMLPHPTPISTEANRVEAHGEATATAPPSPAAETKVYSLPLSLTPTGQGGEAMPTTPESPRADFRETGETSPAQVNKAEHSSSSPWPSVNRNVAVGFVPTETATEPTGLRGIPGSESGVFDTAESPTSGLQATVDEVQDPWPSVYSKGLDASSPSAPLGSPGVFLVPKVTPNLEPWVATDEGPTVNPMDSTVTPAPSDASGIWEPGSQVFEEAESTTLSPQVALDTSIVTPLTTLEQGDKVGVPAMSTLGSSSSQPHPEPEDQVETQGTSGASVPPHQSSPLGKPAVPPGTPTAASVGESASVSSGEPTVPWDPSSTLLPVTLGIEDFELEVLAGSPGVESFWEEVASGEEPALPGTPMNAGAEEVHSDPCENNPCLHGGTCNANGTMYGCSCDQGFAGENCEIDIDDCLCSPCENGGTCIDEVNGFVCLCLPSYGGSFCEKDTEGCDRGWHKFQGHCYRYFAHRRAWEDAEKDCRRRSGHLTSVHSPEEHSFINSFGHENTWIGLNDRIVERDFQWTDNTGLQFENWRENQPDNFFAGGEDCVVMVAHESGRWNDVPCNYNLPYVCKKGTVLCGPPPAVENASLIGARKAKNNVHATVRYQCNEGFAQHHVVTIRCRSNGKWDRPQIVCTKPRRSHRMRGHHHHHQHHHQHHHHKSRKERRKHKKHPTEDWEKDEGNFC
# PILRb (Mus musculus), Q2YSF2, sequence (Q2YSF2 entry or part of it): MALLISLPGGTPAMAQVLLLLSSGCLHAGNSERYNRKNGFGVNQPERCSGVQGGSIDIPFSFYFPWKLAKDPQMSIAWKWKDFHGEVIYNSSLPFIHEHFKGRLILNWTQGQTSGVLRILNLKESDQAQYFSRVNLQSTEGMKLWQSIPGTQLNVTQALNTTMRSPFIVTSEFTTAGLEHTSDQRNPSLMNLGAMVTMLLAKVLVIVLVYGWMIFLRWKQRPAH
# Avaren (Actinomycete K97), sequence (chain, as listed by the source): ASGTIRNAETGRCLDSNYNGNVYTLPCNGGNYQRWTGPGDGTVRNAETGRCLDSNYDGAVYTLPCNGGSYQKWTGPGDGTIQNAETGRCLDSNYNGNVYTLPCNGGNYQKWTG
# C3b (Homo sapiens), P01024, sequence (P01024 23-667): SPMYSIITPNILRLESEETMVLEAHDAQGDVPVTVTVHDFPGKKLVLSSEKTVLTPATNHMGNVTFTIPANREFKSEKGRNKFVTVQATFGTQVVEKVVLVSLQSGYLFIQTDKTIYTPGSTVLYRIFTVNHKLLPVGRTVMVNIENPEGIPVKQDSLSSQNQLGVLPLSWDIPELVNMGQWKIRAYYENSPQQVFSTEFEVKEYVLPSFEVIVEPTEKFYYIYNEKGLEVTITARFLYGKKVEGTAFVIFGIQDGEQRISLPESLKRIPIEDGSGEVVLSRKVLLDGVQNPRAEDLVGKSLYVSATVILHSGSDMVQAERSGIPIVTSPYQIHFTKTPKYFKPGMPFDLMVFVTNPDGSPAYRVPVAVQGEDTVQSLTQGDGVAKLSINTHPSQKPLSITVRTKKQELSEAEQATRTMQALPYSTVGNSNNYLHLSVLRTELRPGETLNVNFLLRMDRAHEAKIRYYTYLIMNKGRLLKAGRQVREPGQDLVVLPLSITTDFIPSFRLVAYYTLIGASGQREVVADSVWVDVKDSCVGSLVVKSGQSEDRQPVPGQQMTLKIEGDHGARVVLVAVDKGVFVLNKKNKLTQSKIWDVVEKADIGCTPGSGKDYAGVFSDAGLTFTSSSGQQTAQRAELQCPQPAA
substance,measurement,setting,value
MpAFP RI GFP (Marinomonas primoryensis),glycan array binding signal (z-score),[1],5.77
CHT (Homo sapiens),glycan array binding signal (z-score),[2],-0.177
"Neurocan (Homo sapiens), O14594",glycan array binding signal (z-score),[3],-0.834
Avaren (Actinomycete K97),glycan array binding signal (z-score),[4],-0.134
"Siglec-8 (Homo sapiens), Q9NYZ4",glycan array binding signal (z-score),[3],-0.041
same,glycan array binding signal (z-score),[5],0.376
same,glycan array binding signal (z-score),[6],5.14
same,glycan array binding signal (z-score),[7],-0.061
same,glycan array binding signal (z-score),[8],-0.415
"C3b (Homo sapiens), P01024",glycan array binding signal (z-score),[9],-0.291
"PILRb (Mus musculus), Q2YSF2",glycan array binding signal (z-score),[10],0.569
